# Measurements taken from PubChem BioAssay (NCATS).
# Records with an inconclusive call do not appear. Entries that show only a call come without a potency. Values without a mark were called inactive. Activity calls are given as the source filed them. Calls follow the shape of the dose curve; as a rule, active = well fitted curve in the direction sought with a large enough effect; inconclusive = small, poorly fitted or top-dose-only effect, or another doubt; inactive = no such curve, though single readings can be large; an effect the other way counts as inactive or inconclusive.
# Columns and labels:
# [1] = system: Zika virus NS2B-NS3 protease (unlinked complex); assay: Primary screen GU Rhodamine qHTS for Zika virus inhibitors: Unlinked NS2B-NS3 protease assay (AID 1347159); also: nearly all actives have a fitted effect of over 60% in size; also: potency is read from the fitted curve at half-maximal effect
# Procedure, shortened: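 Noncovalent NS2B hydrophilic domain/NS3 protease complex (25 nM final) in 10 mM Tris-HCl pH 8.0, 0.01% Tween 20, preincubated 15 min with compounds (up to 114 microM), then 1.5 microM Rhodamine110 substrate. Fluorescence change over 15 min fitted to 4-parameter Hill.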
# [2] = system: Zika virus NS2B-NS3 protease (linked construct); assay: Primary screen NINDS Rhodamine qHTS for Zika virus inhibitors (AID 1347160); also: nearly all actives have a fitted effect of over 55% in size; also: potency is read from the fitted curve at half-maximal effect
# Procedure, shortened: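 Purified NS2B-NS3 protease with the NS2B hydrophilic domain joined by a flexible linker (25 nM) in 10 mM Tris-HCl pH 8.0, 0.01% Tween 20, preincubated 15 min at RT with compound; Rhodamine110 peptide substrate 1.5 µM; fluorescence change over 15 min; 4-parameter Hill fit.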
# [3] = OV-KATE Cancer Cell Toxicity qHTS against the NCATS CANVASS Library (AID 1347345)
# Procedure, shortened: (§1)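 1000 cells/well; 4 h settle; 11-pnt titration; 72 h, 37 degrees C, 5% CO2; CellTiter-Glo, 15min RT; luminescence read.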
# [4] = HPAF-II Cancer Cell Toxicity qHTS against the NCATS CANVASS Library (AID 1347346); also: series mostly up to about 38 µM; nearly all actives have a fitted effect of over 55% in size
# Procedure, shortened: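 Luminescence from CellTiter-Glo, added after 72 h compound exposure and a 15 min room-temperature incubation, served as the viability readout. HPAF-II cells (1000/well) received an 11-point concentration series.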
# [5] = UWB1.289 Cancer Cell Toxicity qHTS against the NCATS CANVASS Library (AID 1347347); also: series mostly up to about 38 µM; nearly all actives have a fitted effect of over 60% in size
# Procedure, shortened: as §1
# [6] = OV-SAHO Cancer Cell Toxicity qHTS against the NCATS CANVASS Library (AID 1347348); also: series mostly up to about 38 µM; nearly all actives have a fitted effect of over 55% in size
# Procedure, shortened: as §1
# [7] = Panc-1005 Cancer Cell Toxicity qHTS against the NCATS CANVASS Library (AID 1347349); also: series mostly up to about 38 µM; nearly all actives have a fitted effect of over 60% in size
# Procedure, shortened: as §1
# [8] = SW1088 Cancer Cell Toxicity qHTS against the NCATS CANVASS Library (AID 1347350); also: series mostly up to about 38 µM; nearly all actives have a fitted effect of over 75% in size
# Procedure, shortened: as §1
# [9] = U-118MG Cancer Cell Toxicity qHTS against the NCATS CANVASS Library (AID 1347351); conditions: outcome: dose series up to 38.3 µM
# Procedure, shortened: as §1
structure (smiles),measurement,setting,value
CC(=O)OC(C)(C)/C=C/C(=O)[C@](C)(O)C1[C@H](O)C[C@@]2(C)[C@@H]3CC=C4[C@@H](C[C@H](O[C@@H]5O[C@H](CO)[C@@H](O)[C@H](O)[C@H]5O)C(=O)C4(C)C)[C@]3(C)C(=O)C[C@]12C (stereo partly specified),Potency,[1],inactive
same,Potency,[2],inactive
COC(=O)c1c(CC=C(C)C)c(OC2OC(CO)C(O)C(O)C2O)c2ccccc2c1OC1OC(CO)C(O)C(O)C1O (stereo unspecified),Potency,[1],inactive
same,Potency,[2],inactive
CC(C)=C1CC2[C@](C)(CC[C@@H](OC(=O)C3(C)OC3C)[C@@]2(C)O)CC1=O (stereo partly specified),Potency,[1],inactive
same,Potency,[2],inactive
C=C(CCO)C(=O)OCC1OCC(OC(=O)C(=C)CCO[C@@H]2O[C@H](COC(=O)C(=C)CCO[C@@H]3O[C@H](CO)[C@@H](O)[C@H](O)[C@H]3O)[C@@H](O)[C@H](O)[C@H]2O)C(O)C1O (stereo partly specified),Potency,[1],inactive
same,Potency,[2],inactive
CSCC1OC(n2cnc3c(=O)[nH]cnc32)C(O)C1O (stereo unspecified),Potency,[1],inactive
same,Potency,[2],inactive
O=C(O)CCc1cc2ccoc2cc1O[C@@H]1O[C@H](CO)[C@@H](O)[C@H](O)[C@H]1O,Potency,[1],inactive
same,Potency,[2],inactive
C=C(C)C1CCC2(C(=O)OC3OC(COC4OC(CO)C(O)C(O)C4O)C(OC4OC(C)C(O)C(O)C4O)C(O)C3O)CCC3(C(=O)O)C(CCC4C5(C)CCC(=O)C(C)(C)C5CCC43C)C12 (stereo unspecified),Potency,[1],inactive
same,Potency,[2],inactive
C/C(CO)=C1/CCC23COC(C2)C(O)(C(=O)O)CCC13 (stereo unspecified),Potency,[1],inactive
same,Potency,[2],inactive
C=C(C)[C@@H]1CC[C@]2(C(=O)O)CC[C@]3(C)[C@H](CCC4[C@@]5(C)CCC(=O)C(C)(C)C5C(O)C[C@]43C)C12 (stereo partly specified),Potency,[1],inactive
same,Potency,[2],inactive
CCCCC(=O)N1c2ccccc2NC2=C(C(=O)CCC2)C1c1ccccc1Cl (stereo unspecified),Potency,[1],inactive
same,Potency,[2],inactive
C[C@@]1(C(=O)O)CCC[C@@]2(C)C3=CC[C@H]4C[C@@]3(CC[C@H]12)CC4(O)CO (stereo partly specified),Potency,[1],inactive
same,Potency,[2],inactive
COC(=O)C1=CO[C@@H](O[C@@H]2O[C@H](CO)[C@@H](O)[C@H](O)[C@H]2O)[C@@H]2C(C)CC(=O)[C@]12O (stereo partly specified),Potency,[1],inactive
same,Potency,[2],inactive
CCOC(=O)COc1ccc2c(c1)C[C@@H](NC[C@H](O)c1cccc(Cl)c1)CC2,Potency,[1],inactive
same,Potency,[2],inactive
C/C=C/C=C/C(O)=C1/C(=O)[C@]2(C)C3/C(=C(O)/C=C/C=C/C)C(=O)C4(C)C1[C@]1(C)O[C@@]4(O)[C@@]3(C)O[C@@]12O,Potency,[1],inactive
same,Potency,[2],inactive
CC/C=C/C=C/C1(C)OC(CC(CO)OC)=CC1=O (stereo unspecified),Potency,[1],inactive
same,Potency,[2],inactive
O=C(c1ccc(Cl)c([N+](=O)[O-])c1)N1CCN(c2ccccc2F)CC1,Potency,[1],inactive
same,Potency,[2],inactive
COc1cc(C2Oc3c(OC)cc(/C=C/C(=O)OC4CC(O)(C(=O)O)CC(O)C4O)cc3C2CO)ccc1O (stereo unspecified),Potency,[1],inactive
same,Potency,[2],inactive
CC(C)=CC1C[C@](C)(O)[C@@H]2[C@H]3CCC4[C@@]5(C)CC[C@H](O[C@@H]6OC[C@H](O)[C@H](O[C@@H]7O[C@H](CO[C@@H]8O[C@H](CO)[C@@H](O)[C@H](O)[C@H]8O)[C@@H](O)[C@H](O)[C@H]7O)[C@H]6O[C@@H]6O[C@@H](C)[C@H](O)[C@@H](O)[C@H]6O)C(C)(C)[C@@H]5CC[C@@]4(C)[C@@]34CO[C@@]2(C4)O1 (stereo partly specified),Potency,[1],inactive
same,Potency,[2],inactive
C=CC1(C)CC2CCC3C(C)(C(=O)O)CCCC3(C)C2=CC1=O (stereo unspecified),Potency,[1],inactive
same,Potency,[2],inactive
COc1ccc2c(c1)N1C(=O)C[C@@]34C=CC[N@+]5([O-])CC[C@H]2[C@H](CC3)[C@@]145,Potency,[1],inactive
same,Potency,[2],inactive
COC(=O)c1ccccc1O[C@@H]1O[C@H](CO[C@@H]2OC[C@@H](O)[C@H](O)[C@H]2O)[C@@H](O)[C@H](O)[C@H]1O,Potency,[2],inactive
CC(C)c1ccc2c(c1)CCC1[C@](C)(C(=O)O)CCC[C@]21C (stereo partly specified),Potency,[1],20 µM (active)
same,Potency,[2],12.4 µM (active)
same,outcome,[3],inactive
same,outcome,[4],inactive
same,outcome,[5],inactive
same,outcome,[6],inactive
same,outcome,[7],inactive
same,Potency,[8],inactive
same,outcome,[9],inactive
O=C(/C=C/C=C/c1ccc2c(c1)OCO2)N1CCCCC1,Potency,[1],inactive
same,Potency,[2],inactive
same,outcome,[3],inactive
same,outcome,[6],inactive
same,Potency,[8],inactive
same,outcome,[9],inactive
